Test results from PubChem BioAssay AID1159580 (chemical genetic matrix, 2015).
Out of some 5,500 compounds screened, about 2,000 (36%) were called active. Another 18% or so got no clear call; they are omitted. Rule as the data show it: active = normalized growth mostly below about 0.91 (no sharp cut-off); inconclusive = no clear call, values can overlap the other calls; inactive = mostly above about 0.92. Some of the results follow.

Assay: chemical genetic growth profiling, strain panel (AID 1159580);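 also: tested at 20 µM; growth read once vehicle control cultures reached saturation at 30 °C; 1 = growth at the plate median or of vehicle wells; lower values mean less growth of the strain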
Conditions: S. cerevisiae deletion strains, growth OD

Measured: normalized growth

CC(C)(Oc1ccc(Cl)cc1)C(=O)O
inactive: locus YAL013W, strain DEP1, stronger effect = lower value 1 | locus YAL021C, strain ccr4, stronger effect = lower value 1.02 | locus YAL026C, strain drs2, stronger effect = lower value 1.03 | locus YAL030W, strain snc1, stronger effect = lower value 0.996 | locus YBL061C, strain skt5, stronger effect = lower value 1.04 | locus YBR009C, strain hhf1, stronger effect = lower value 0.988 | locus YBR021W, strain FUR4, stronger effect = lower value 1.12 | locus YBR023C, strain chs3, stronger effect = lower value 1.03 | locus YBR171W, strain sec66, stronger effect = lower value 1.02 | locus YBR229C, strain ROT2, stronger effect = lower value 0.998 | locus YBR231C, strain swc5, stronger effect = lower value 0.997 | locus YBR279W, strain paf1, stronger effect = lower value 1.02 | locus YCL011C, strain gbp2, stronger effect = lower value 1 | locus YCL016C, strain dcc1, stronger effect = lower value 1.03 | locus YCL029C, strain bik1, stronger effect = lower value 0.956 | locus YCL069W, strain vba3, stronger effect = lower value 1.01 | locus YCR088W, strain abp1, stronger effect = lower value 1.01 | locus YDL005C, strain med2, stronger effect = lower value 1.02 | locus YDL035C, strain GPR1, stronger effect = lower value 0.997 | locus YDL040C, strain nat1, stronger effect = lower value 0.996 | locus YDL074C, strain BRE1, stronger effect = lower value 0.949 | locus YDL101C, strain DUN1, stronger effect = lower value 0.986 | locus YDL134C, strain PPH21, stronger effect = lower value 1 | locus YDL185W, strain tfp1, stronger effect = lower value 0.938 | locus YDL192W, strain arf1, stronger effect = lower value 0.981 | locus YDR001C, strain nth1, stronger effect = lower value 1 | locus YDR069C, strain doa4, stronger effect = lower value 1.01 | locus YDR101C, strain arx1, stronger effect = lower value 0.979 | locus YDR137W, strain rgp1, stronger effect = lower value 1.01 | locus YDR150W, strain NUM1, stronger effect = lower value 0.995 | locus YDR159W, strain sac3, stronger effect = lower value 0.949 | locus YDR162C, strain NBP2, stronger effect = lower value 0.987 | locus YDR195W, strain ref2 0.979 | locus YDR297W, strain sur2, stronger effect = lower value 0.99 | locus YDR318W, strain mcm21, stronger effect = lower value 0.98 | locus YDR334W, strain swr1, stronger effect = lower value 1 | locus YDR335W, strain msn5, stronger effect = lower value 1.01 | locus YDR388W, stronger effect = lower value 0.979 | locus YDR392W, strain spt3, stronger effect = lower value 0.974 | locus YDR502C, strain sam2, stronger effect = lower value 0.993 | locus YEL003W, strain gim4, stronger effect = lower value 0.984 | locus YEL037C, strain rad23, stronger effect = lower value 1.01 | locus YEL061C, strain CIN8 (second series), stronger effect = lower value 1 | locus YEL061C, strain CIN8, stronger effect = lower value 1 | locus YER015W, strain faa2, stronger effect = lower value 1.01 | locus YER016W, strain bim1, stronger effect = lower value 1.03 | locus YER110C, stronger effect = lower value 0.983 | locus YER111C, strain swi4, stronger effect = lower value 1.01 | locus YER155C, strain BEM2 (second series), stronger effect = lower value 1.01 | locus YER155C, strain BEM2, stronger effect = lower value 0.983 | locus YER167W, strain BCK2, stronger effect = lower value 0.999 | locus YFR010W, strain ubp6, stronger effect = lower value 0.976 | locus YGL078C, strain dbp3, stronger effect = lower value 0.998 | locus YGL086W, strain mad1, stronger effect = lower value 0.997 | locus YGL167C, strain pmr1, stronger effect = lower value 1.01 | locus YGL173C, strain kem1, stronger effect = lower value 0.982 | locus YGL227W, strain vid30, stronger effect = lower value 0.993 | locus YGL240W, strain doc1, stronger effect = lower value 1 | locus YGL248W, strain PDE1, stronger effect = lower value 1 | locus YGL253W, strain hxk2, stronger effect = lower value 1.01 | locus YGR078C, strain PAC10, stronger effect = lower value 0.954 | locus YGR135W, strain pre9, stronger effect = lower value 1.01 | locus YGR229C, strain SMI1, stronger effect = lower value 1 | locus YGR252W, strain gcn5, stronger effect = lower value 1.23 | locus YHR013C, strain ard1, stronger effect = lower value 1.02 | locus YHR027C, strain rpn1, stronger effect = lower value 1 | locus YHR030C, strain SLT2, stronger effect = lower value 1 | locus YHR079C, strain IRE1 (second series), stronger effect = lower value 0.964 | locus YHR094C, strain hxt1, stronger effect = lower value 0.963 | locus YHR129C, strain ARP1, stronger effect = lower value 0.988 | locus YHR142W, strain chs7, stronger effect = lower value 1.04 | locus YHR200W, strain rpn10, stronger effect = lower value 0.977 | locus YIL066C, strain RNR3, stronger effect = lower value 0.99 | locus YIL073C, strain SPO22, stronger effect = lower value 0.948 | locus YIL125W, strain kgd1, stronger effect = lower value 0.98 | locus YIR030C, strain dcg1, stronger effect = lower value 0.988 | locus YJL092W, strain hpr5, stronger effect = lower value 1.02 | locus YJL095W, strain BCK1 (second series), stronger effect = lower value 1.02 | locus YJL095W, strain BCK1, stronger effect = lower value 0.976 | locus YJL115W, strain asf1, stronger effect = lower value 1.01 | locus YJL129C, strain trk1, stronger effect = lower value 1.03 | locus YJL134W, strain LCB3, stronger effect = lower value 0.999 | locus YJL154C, strain vps35, stronger effect = lower value 1.01 | locus YJL164C, strain tpk1, stronger effect = lower value 0.993 | locus YJL166W, strain qcr8, stronger effect = lower value 0.997 | locus YJL168C, strain set2, stronger effect = lower value 0.976 | locus YJL187C, strain SWE1 (second series), stronger effect = lower value 0.973 | locus YJR043C, strain POL32, stronger effect = lower value 0.985
